In PubChem BioAssay:
Where “and” joins values, the source holds several entries; their conditions need not be identical. Identical values can stand only once. For some assays here: Results with a measured potency or affinity are listed apart. Calls of active or inactive are those of the source. Unless noted, no stated cut-off is given here; in the data, active means parasite load remaining mostly below about 12% (no sharp cut-off); inactive means mostly above about 10%.

Legend:
[1] = blockers of polyQ-driven CASP3 activation – cell-based (AID 1583); details: polyglutamine-induced caspase-3 activation, cell assay; stronger effect = higher value;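 tested at 10 µM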
[2] = yeast 75Q aggregation reduction – 75Q-TubU reporter (AID 1593); details: Yeast 75Q polyglutamine aggregation reporter
[3] = restoration of touch response, mutant HTT neurons – whole organism, C. elegans mechanosensory neurons, N-terminal huntingtin (AID 1599); details: C. elegans polyQ-huntingtin mechanosensory neurons, stronger effect = higher value
[4] = blockers of cytochrome c efflux from mitochondria – biochemical, purified mitochondria (AID 1603); details: stronger effect = lower value;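 further: mouse liver mitochondria challenged with calcium chloride; signal normalized to the plate average as 100%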
[5] = polyglutamine aggregate formation blockers (AID 1604); details: polyglutamine-induced protein aggregation inhibition assay; stronger effect = higher value; tested at 2.5 µM
[6] = glutamate transport activators, MN-1 cells, MN-1 cell line (AID 1612); details: MN-1 motor neuron cells, stronger effect = higher value;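 further: tested at 1 µM final; 0% = mean of DMSO vehicle wells on each plate; positive means more glutamate uptake than control and negative means less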
[7] = GFP-Q80 aggregate reduction, neuronal-like cells, cell-based, NGF-treated PC12, GFPQ80 (AID 1614); details: PC12 NGF-treated GFP-polyQ80 inclusion reduction;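 further: lower means fewer inclusions and 0 means no inclusions at all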
[8] = 75Q-TubH aggregate inhibition, S. cerevisiae, yeast (AID 1616); details: S. cerevisiae 75Q-TubH polyglutamine aggregation suppression; stronger effect = higher value
[9] = P. berghei load reduction in hepatocytes – cell-based, HepG2, luciferase luminescence, HepG2 viability, primary screen (AID 624349);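 further: 100% = mean of DMSO negative control wells on the same plate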; details: P. berghei liver stage in HepG2, luciferase luminescence, concentration not given here; parasite load remaining: stronger effect = lower value; viability: measured here: HepG2 viability without parasites
[10] = EMT-state selective cytotoxicity in co-culture – imaging, PC-3E GFP, TEM4-18 mCherry, primary screen (AID 1345086;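 active means compounds killing one labelled cell type while sparing the other, by normalised counts and ratio limits, not self-fluorescent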;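 on all read-outs here: cells exposed to compound for 72 h before imaging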;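 on red/green cell ratio (normalised): normalised mesenchymal count divided by normalised epithelial count so high means epithelial killing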); details: PC-3E GFP / TEM4-18 mCherry co-culture, imaging cell counts, at 1 µM; for red/green cell ratio (normalised): actives lie on both sides, counts scaled to control wells, 1 = unselective
[11] = viability loss with induced miR-34 in A549 – imaging, A549 dox-inducible miR-34, nuclei and caspase counts, primary screen (AID 1347080;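 active means compounds whose cell count with miR-34 switched on is under 0.7 times the count with it off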); details: A549 miR-34 inducible, Hoechst nuclei count, 48 h
[12] = target: NAD(+) hydrolase SARM1 (Homo sapiens) (UniProt Q6SZW1); test: blocking NAD cleavage by SARM1 SAM-TIR – cell lysate, NAD-Glo luminescence (AID 1508614;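 active means compound whose remaining NAD level is above about 45 nM, limit read from the data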); details: SAM-TIR HEK293T lysate NADase, at 1 µM, stronger effect = higher value
[13] = target: Mitogen-activated protein kinase 7 (Homo sapiens) (UniProt Q13164); test: Gal4-ERK5 driven luciferase induction – cell-based, HTS, primary screen (AID 1508626;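 active means luciferase signal above three times the same-plate solvent-only control wells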;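 further: luciferase driven by Gal4-ERK5 fusion binding five Gal4 sites before minimal TATA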); details: HeLa Gal4-ERK5 transactivation, 18 h, at 5 µM, stronger effect = higher value
[14] = measured here: epithelial PC-3E GFP cell survival
[15] = measured here: mesenchymal TEM4-18 mCherry cell survival
[16] = stronger effect = lower value, cell number ratio, induced over uninduced
[17] = measured here: relative caspase fold change +Dox/-Dox
[18] = measured here: total cells with miR-34 induction, stronger effect = lower value
[19] = measured here: total cells without miR-34 induction

Chain of Mitogen-activated protein kinase 7 (Homo sapiens) (Q13164 whole entry, looked up, the tested form may be a part): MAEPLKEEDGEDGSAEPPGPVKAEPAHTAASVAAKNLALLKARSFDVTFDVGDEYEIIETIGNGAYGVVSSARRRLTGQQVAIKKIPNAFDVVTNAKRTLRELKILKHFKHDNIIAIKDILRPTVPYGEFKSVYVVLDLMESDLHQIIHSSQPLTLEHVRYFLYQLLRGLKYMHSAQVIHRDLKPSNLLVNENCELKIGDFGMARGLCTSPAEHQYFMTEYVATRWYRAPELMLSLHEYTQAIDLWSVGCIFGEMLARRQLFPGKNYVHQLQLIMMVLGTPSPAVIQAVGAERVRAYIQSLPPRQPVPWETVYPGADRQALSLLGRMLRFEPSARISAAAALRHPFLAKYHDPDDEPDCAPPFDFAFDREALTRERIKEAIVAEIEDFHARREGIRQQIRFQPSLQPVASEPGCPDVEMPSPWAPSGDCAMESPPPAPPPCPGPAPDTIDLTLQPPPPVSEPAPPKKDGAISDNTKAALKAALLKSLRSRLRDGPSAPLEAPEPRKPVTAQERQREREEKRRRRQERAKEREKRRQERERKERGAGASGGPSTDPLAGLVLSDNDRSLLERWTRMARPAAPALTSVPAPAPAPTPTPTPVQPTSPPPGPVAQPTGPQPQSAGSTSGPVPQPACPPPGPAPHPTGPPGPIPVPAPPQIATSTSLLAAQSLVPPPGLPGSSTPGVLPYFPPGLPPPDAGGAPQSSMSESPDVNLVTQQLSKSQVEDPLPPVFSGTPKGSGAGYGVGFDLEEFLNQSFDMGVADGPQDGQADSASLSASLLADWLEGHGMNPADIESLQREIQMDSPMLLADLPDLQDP
Chain of NAD(+) hydrolase SARM1 (Homo sapiens) (Q6SZW1 whole entry, looked up, the tested form may be a part): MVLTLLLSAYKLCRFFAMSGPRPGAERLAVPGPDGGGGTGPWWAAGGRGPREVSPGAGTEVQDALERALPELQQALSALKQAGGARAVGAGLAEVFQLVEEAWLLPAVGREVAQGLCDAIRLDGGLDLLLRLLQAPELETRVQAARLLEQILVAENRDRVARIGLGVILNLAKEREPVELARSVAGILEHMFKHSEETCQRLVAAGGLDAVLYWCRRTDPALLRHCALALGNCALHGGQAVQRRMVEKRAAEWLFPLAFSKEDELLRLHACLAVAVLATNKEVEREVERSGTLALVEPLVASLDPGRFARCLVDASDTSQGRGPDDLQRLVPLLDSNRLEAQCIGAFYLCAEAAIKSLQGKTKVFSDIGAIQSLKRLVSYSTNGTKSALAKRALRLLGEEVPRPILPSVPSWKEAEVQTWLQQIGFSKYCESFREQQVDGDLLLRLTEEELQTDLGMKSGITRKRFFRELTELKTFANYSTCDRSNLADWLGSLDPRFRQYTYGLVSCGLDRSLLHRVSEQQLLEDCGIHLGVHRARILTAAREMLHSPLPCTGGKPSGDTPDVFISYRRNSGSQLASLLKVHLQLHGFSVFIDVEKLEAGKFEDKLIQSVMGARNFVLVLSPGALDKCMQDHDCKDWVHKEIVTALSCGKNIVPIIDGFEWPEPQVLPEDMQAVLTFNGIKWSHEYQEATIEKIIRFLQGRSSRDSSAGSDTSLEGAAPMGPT

SMILES | inhibition [1] [%] | score [2] | rescue above control [3] | cytochrome c release ratio [4] | inhibition of aggregation [5] [%] | glutamate uptake change [6] [%] | inclusion score [7] | aggregation suppression score [8] | parasite load remaining [9] | viability [9] | red/green cell ratio (normalised) [10] | normalised cell number [10, 14] | normalised cell number [10, 15] | fold change [11, 16] | fold change [11, 17] | cell count [11, 18] | cell count [11, 19] | remaining NAD [12] | luciferase signal [13]
CN[C@@H]1[C@H](OC2[C@H](O[C@H]3[C@H](O)[C@@H](O)[C@H](N=C(N)N)[C@@H](O)[C@@H]3N=C(N)N)O[C@@H](C)[C@]2(O)C=O)O[C@@H](CO)[C@H](O)[C@H]1O (stereo partly drawn) | 11 | 1.53 | 0.21 | 1.12 | 65.1 | 10.8 | 1.5 | 1.33 | 83% (inactive) and 43.9% (inactive) | 71.2% and 98.6% | 1.2 (inactive) | 1.02 | 1.22 | 0.885 (inactive) | 2.64 | 11600 | 13100 |  | 
O=C(CNC(=O)c1ccc(Cl)cc1)NO |  |  |  |  |  |  |  |  | 45.5% (inactive) | 106% | 0.95 (inactive) | 1.13 | 1.08 | 0.961 (inactive) | 3.28 | 12100 | 12600 | 10 nM (inactive) | 60 AU (inactive)
CC(=O)OCC(=O)[C@@]1(O)CCC2C3CCC4=CC(=O)C=CC4(C)C3[C@@H](O)C[C@@]21C (stereo partly drawn) | 26 | 0.73 | -9.27 | 0.8 | 51 | 16.1 | 2 | 0.991 | 118% (inactive) and 56% (inactive) | 73.8% and 82.3% | 1.41 (inactive) | 1 | 1.41 | 0.859 (inactive) | 2.47 | 6780 | 7890 |  | 
CCOC(=O)Nc1nc2ccccc2[nH]1 |  |  |  |  |  |  |  |  | 62.9% (inactive) | 103% | 1.08 (inactive) | 0.9 | 0.97 | 0.84 (inactive) | 2.72 | 8540 | 10200 | 10 nM (inactive) | 88 AU (inactive)
Nc1ccc(S(=O)(=O)[O-])cc1.Nc1ccc(S(=O)(=O)[O-])cc1.[Zn+2] |  |  |  |  |  |  |  |  | 34.7% (inactive) | 93.6% | 0.95 (inactive) | 1.26 | 1.2 | 0.91 (inactive) | 2.98 | 11500 | 12600 |  | 56 AU (inactive)
CN[C@@H]1C(O)[C@@H](O[C@@H]2[C@@H](O)[C@H](O[C@H]3OC(CN)=CC[C@H]3N)[C@@H](N)C[C@H]2N)OC[C@]1(C)O (stereo partly drawn) | 11.9 | 1.54 | -2.25 | 1.22 | 66.2 | -12 | 2 | 1.05 | 96.3% (inactive) and 41.6% (inactive) | 74.6% and 94.8% | 1.18 (inactive) | 1.02 | 1.2 | 0.967 (inactive) | 4.46 | 11400 | 11800 |  | 
